Source: PubChem BioAssay (NCI)
This is part of a sample that, as a whole, favours compounds with a hit. Of some 79,000 tested, about 15% had one in any assay. The source made the active and inactive calls. No stated cut-off is given here; in the data, active means growth inhibition above about 70%; inactive means the rest.

Legend:
[1] = NCI Yeast Anticancer Drug Screen. Data for the rad52 strain (AID 147);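 further: 0% = growth of vehicle-treated control cultures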; conditions: S. cerevisiae rad52 mutant growth inhibition, active compounds read high
In short: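 Inhibition of yeast growth, referenced to vehicle controls, was the measured output for a strain with defective DNA damage repair.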

[2] = NCI Yeast Anticancer Drug Screen. Data for the rad50EPP+ strain (AID 151);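 further: 0% = growth of vehicle-treated control cultures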; conditions: S. cerevisiae rad50 mutant strain, active compounds read high
In short: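 Genetically defined yeast (rad50EPP+, DNA damage repair alteration) is grown with compound, and inhibition of growth is expressed relative to vehicle-treated controls.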

[3] = NCI Yeast Anticancer Drug Screen. Data for the mgt1 strain (AID 153); conditions: S. cerevisiae mgt1 mutant growth inhibition, active compounds read high
In short: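 In the mgt1 strain, test compounds were added and growth inhibition was determined relative to vehicle-treated controls.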

[4] = NCI Yeast Anticancer Drug Screen. Data for the rad50 strain (AID 155);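 further: 0% = growth of vehicle-only cultures of the same strain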; conditions: S. cerevisiae rad50 strain growth inhibition, active compounds read high
In short: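 Cells are treated with compound, grown, and their growth is then scored against vehicle-only cultures of the same repair-deficient yeast strain.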

[5] = NCI Yeast Anticancer Drug Screen. Data for the mec2-1 strain (AID 157); conditions: S. cerevisiae mec2-1 strain, active compounds read high
In short: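 Each compound was tested on mec2-1 yeast, a strain altered in DNA damage repair or cell cycle control. Growth inhibition is reported relative to vehicle.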

[6] = NCI Yeast Anticancer Drug Screen. Data for the rad14 strain (AID 159);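 further: 0% = growth of vehicle-treated control cultures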; conditions: S. cerevisiae rad14 strain growth inhibition, active compounds read high
In short: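 Readout: yeast growth inhibition, referenced to vehicle-only cultures. Strain bears a defined alteration in DNA damage repair.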

[7] = NCI Yeast Anticancer Drug Screen. Data for the sgs1 mgt1 strain (AID 161);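 further: 0% = growth of cultures given vehicle only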; conditions: S. cerevisiae sgs1 mgt1 strain, active compounds read high
In short: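 Mutant yeast exposed to compound; growth scored against vehicle-only wells.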

[8] = NCI Yeast Anticancer Drug Screen. Data for the CLN2oe strain (AID 163);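 further: 0% = growth of vehicle-only control cultures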; conditions: S. cerevisiae CLN2oe strain, active compounds read high
In short: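 First, the altered yeast strain was treated with each compound; second, its growth was measured; finally, inhibition was derived by comparison with vehicle controls.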

[9] = NCI Yeast Anticancer Drug Screen. Data for the cln2 rad14 strain (AID 165);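 further: 0% = growth equal to vehicle treated cultures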; conditions: S. cerevisiae cln2 rad14 strain, active compounds read high
In short: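 Test compounds were added to cln2 rad14 yeast cultures; inhibition of growth was then determined by comparison with vehicle treatment.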

[10] = NCI Yeast Anticancer Drug Screen. Data for the bub3 strain (AID 167); conditions: S. cerevisiae bub3 mutant strain, active compounds read high
In short: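 Part of a panel of yeast mutants defective in DNA damage repair or cell cycle regulation. Each strain is grown with compound, and inhibition is calculated relative to solvent-treated cultures.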

[11] = NCI Yeast Anticancer Drug Screen. Data for the wt2 strain (AID 169);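 further: 0% = growth of vehicle-treated yeast cultures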; conditions: S. cerevisiae wt2 strain growth inhibition, active compounds read high
In short: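 The panel's yeast strains carry defined changes in DNA repair or cell cycle genes. Each strain is grown with compound, and growth loss is scored relative to vehicle.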

[12] = NCI Yeast Anticancer Drug Screen. Data for the mlh1 strain (AID 171);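 further: 0% = growth of vehicle-treated control cultures of the same strain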; conditions: S. cerevisiae mlh1 strain growth inhibition, active compounds read high
In short: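 Inhibition values reflect reduced yeast growth in the presence of compound, referenced to vehicle controls, using a strain chosen for its alteration in DNA repair or cell cycle control.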

[13] = NCI Yeast Anticancer Drug Screen. Data for the sgs1 strain (AID 173);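 further: 0% = growth of vehicle-only control cultures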; conditions: S. cerevisiae sgs1 mutant, active compounds read high
In short: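 Vehicle-treated cultures served as reference for growth inhibition of a yeast strain altered in DNA damage repair or cell cycle control after compound exposure.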

[14] = NCI Yeast Anticancer Drug Screen. Data for the mlh1 rad18 strain (AID 175); conditions: S. cerevisiae mlh1 rad18 strain growth inhibition, active compounds read high
In short: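 Inhibition values reflect reduced growth of mutant yeast versus vehicle-treated controls following compound exposure; the mutations affect DNA damage repair.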

[15] = NCI Yeast Anticancer Drug Screen. Data for the rad18 strain (AID 177); conditions: S. cerevisiae rad18 mutant growth inhibition, active compounds read high
In short: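 Steps: expose repair-mutant yeast to compound; measure growth; express as inhibition relative to vehicle control.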

[16] = at 5.0 µM (retest, dose inferred, filed as 0.5)
[17] = at 50.0 µM (retest, dose inferred, filed as 5.0)

Measured: growth inhibition

Cc1cccc(C(C)(C)C)c1NC(=O)C(C#N)C1=C(Cl)C(=O)c2ccccc2C1=O (stereo not drawn)
active: [1]; at 33.0 µM 97% | [1]; at 100.0 µM 98% | [2]; at 11.0 µM 99% | [2]; at 33.0 µM 99% | [2]; at 100.0 µM 98% | [3]; at 33.0 µM 98% | [3]; at 100.0 µM 97% | [4]; at 11.0 µM 70% | [4]; at 33.0 µM 98% | [4]; [17] 97% | [4]; at 50.0 µM 91% | [4]; at 100.0 µM 96% | [5]; at 11.0 µM 95% | [5]; at 33.0 µM 95% | [5]; [17] 98% | [5]; at 50.0 µM 90.5% | [5]; at 100.0 µM 97% | [6]; at 11.0 µM 76% | [6]; at 33.0 µM 98% | [6]; at 100.0 µM 97% | [7]; [17] 98% | [7]; at 50.0 µM 89.5% | [8]; at 33.0 µM 98% | [8]; at 100.0 µM 98% | [9]; [17] 97% | [9]; at 50.0 µM 88.7% | [10]; at 11.0 µM 76% | [10]; at 33.0 µM 98% | [10]; [17] 98% | [10]; at 50.0 µM 92.3% | [10]; at 100.0 µM 96% | [11]; at 11.0 µM 74% | [11]; at 33.0 µM 97% | [11]; at 100.0 µM 94% | [12]; at 33.0 µM 99% | [12]; at 100.0 µM 98% | [13]; at 33.0 µM 98% | [13]; at 100.0 µM 97% | [14]; [17] 97% | [14]; at 50.0 µM 89.5% | [15]; at 33.0 µM 98% | [15]; at 100.0 µM 97%
inactive: [1]; at 1.2 µM 6% | [1]; at 3.7 µM 36% | [1]; at 11.0 µM 52% | [2]; at 1.2 µM 14% | [2]; at 3.7 µM 67% | [3]; at 1.2 µM 19% | [3]; at 3.7 µM 32% | [3]; at 11.0 µM 49% | [4]; at 1.2 µM 4% | [4]; at 3.7 µM 24% | [4]; [16] -1% | [5]; at 1.2 µM 14% | [5]; at 3.7 µM 46% | [5]; [16] -4% | [6]; at 1.2 µM 4% | [6]; at 3.7 µM 16% | [7]; [16] 46% | [8]; at 1.2 µM 4% | [8]; at 3.7 µM 30% | [8]; at 11.0 µM 58% | [9]; [16] 19% | [10]; at 1.2 µM 14% | [10]; at 3.7 µM 11% | [10]; [16] 39% | [11]; at 1.2 µM -21% | [11]; at 3.7 µM 6% | [12]; at 1.2 µM 17% | [12]; at 3.7 µM 22% | [12]; at 11.0 µM 56% | [13]; at 1.2 µM -2% | [13]; at 3.7 µM 9% | [13]; at 11.0 µM 45% | [14]; [16] 11% | [15]; at 1.2 µM -6% | [15]; at 3.7 µM 34% | [15]; at 11.0 µM 59%
